# Experimental data as given in article PMC4336329 (PLoS ONE, 2015).
# The whole screen tested about 310,000 compounds, of which about 14,000 (4.5%) showed an effect of 50% or more. Effects have a minus sign here. For the sample, strong results were picked, then their nearest neighbours and some compounds at random.
# Molecular target: human ether-à-go-go-related gene (hERG) potassium channel (human, UniProt Q12809)
# Test: primary screen, population patch clamp on CHO cells stably expressing hERG; higher = less effect of the substance
# 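Also: peak tail current of the secondary pulse compared with the same well before compound.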
# Chain of human ether-à-go-go-related gene (hERG) potassium channel (Q12809 whole entry, looked up): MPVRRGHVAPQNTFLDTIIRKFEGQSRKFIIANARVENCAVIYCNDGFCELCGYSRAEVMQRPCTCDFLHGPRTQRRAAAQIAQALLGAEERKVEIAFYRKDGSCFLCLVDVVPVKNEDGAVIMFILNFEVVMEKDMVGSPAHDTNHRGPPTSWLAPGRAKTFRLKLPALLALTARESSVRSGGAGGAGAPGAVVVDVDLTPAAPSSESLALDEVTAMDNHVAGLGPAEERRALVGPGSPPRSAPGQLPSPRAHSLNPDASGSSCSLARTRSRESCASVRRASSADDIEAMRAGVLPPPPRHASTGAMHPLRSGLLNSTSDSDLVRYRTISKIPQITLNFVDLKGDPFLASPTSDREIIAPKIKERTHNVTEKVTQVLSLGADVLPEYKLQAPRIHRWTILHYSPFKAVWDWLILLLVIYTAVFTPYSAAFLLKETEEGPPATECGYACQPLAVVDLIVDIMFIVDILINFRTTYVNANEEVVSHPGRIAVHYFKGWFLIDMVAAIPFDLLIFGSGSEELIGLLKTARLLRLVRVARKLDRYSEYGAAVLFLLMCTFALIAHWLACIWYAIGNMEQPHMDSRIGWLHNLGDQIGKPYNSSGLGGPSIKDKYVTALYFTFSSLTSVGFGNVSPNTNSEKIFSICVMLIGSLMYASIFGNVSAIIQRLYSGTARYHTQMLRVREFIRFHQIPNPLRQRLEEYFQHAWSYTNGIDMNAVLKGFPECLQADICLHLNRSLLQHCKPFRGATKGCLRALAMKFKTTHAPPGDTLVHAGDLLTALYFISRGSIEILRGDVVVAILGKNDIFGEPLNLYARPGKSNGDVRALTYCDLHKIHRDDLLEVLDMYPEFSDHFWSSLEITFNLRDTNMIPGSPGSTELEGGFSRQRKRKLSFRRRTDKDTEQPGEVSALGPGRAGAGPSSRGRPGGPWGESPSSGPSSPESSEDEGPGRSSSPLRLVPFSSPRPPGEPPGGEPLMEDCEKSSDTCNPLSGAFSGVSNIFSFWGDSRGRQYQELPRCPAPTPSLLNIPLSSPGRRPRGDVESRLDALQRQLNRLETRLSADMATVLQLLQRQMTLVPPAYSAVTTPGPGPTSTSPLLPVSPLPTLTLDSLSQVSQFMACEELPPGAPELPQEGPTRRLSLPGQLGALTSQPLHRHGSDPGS
row,Compound,"hERG current change (%, negative = inhibition) at 10uM"
1,CCOC(=O)c1[nH]c2ccc(F)cc2c1NC(=O)CCN1CCSCC1,-22%
2,CCC12CN3CCN(CC(C3)/C1=N/NC(=O)c1ccncc1)C2,21.2%
3,CCCNC(=O)c1nn2cc(Br)cnc2c1Br,-69.2%
4,CCCN1CCC(=O)N([C@H](CSc2ccccc2)Cc2ccccc2)CC1,-69.6%
5,COc1ccc(/C=N/OCC(=O)N2CC3(C)CC2CC(C)(C)C3)cc1OC (stereo not shown),-3.72%
6,COc1ccc(C(CCN2CCOCC2)c2c(OC)cc(OC)c3c(C)cc(=O)oc23)cc1 (stereo not shown),-69.2%
7,COCCOC(=O)c1c(C)oc2ccc(NS(=O)(=O)c3cccs3)cc12,-51.4%
8,COc1ccc(OC)c(NC(=O)c2ccccc2NC(=O)c2ccco2)c1,-75.6%
9,Cc1ccc(N)cc1CN1CCCC1=O,2.15%
10,O=C(CN1CCCCC1)Nc1cc(Cl)ccc1Oc1ccccc1,12.5%
11,O=C(C1COc2ccccc2O1)N1CCN(c2ccccc2F)CC1 (stereo not shown),9.47%
12,Fc1ccc(N2CCN(c3nc(CN4CCOCC4)nc4scc(-c5ccccc5)c34)CC2)cc1,-5.05%
13,O=C(c1cccc([N+](=O)[O-])c1)n1nc(-c2ccccc2)nc1NCc1ccccc1,9.75%
14,CC12CCC(=O)N1C(C(=O)Nc1nc(-c3ccccc3Cl)cs1)CS2 (stereo not shown),-6.16%
15,CCCCC(CC(C)O)c1n[nH]c(=S)n1-c1ccccc1 (stereo not shown),3.1%
16,COc1ccc(N(CC(=O)NCc2cccc(OC)c2)S(=O)(=O)c2c(C)noc2C)cc1,-41.1%
17,CCOC(=O)c1ccc(-c2ccc3[nH]c4ccccc4c(=O)c3c2)cc1F,13%
18,O=C(Nc1ccc([N+](=O)[O-])cc1)/C(=C/c1cccc([N+](=O)[O-])c1)NC(=O)C1CCCCC1,-69%
19,Cc1cc(-c2nnc(CCC(=O)NCc3ccc(OC(F)(F)F)cc3)o2)no1,3.05%
20,Oc1ccccc1N1CCN(CC(O)COCc2ccccc2Cl)CC1 (stereo not shown),-42%
21,Cc1cccc(NC(=O)CSc2nnc(C)c(C)n2)c1,15.3%
22,Cn1cnnc1Sc1ccc(C(=O)OCC(=O)NCC(F)(F)F)cc1[N+](=O)[O-],0.021%
23,Cc1cc(C)c2cc(C(=O)Nc3ccc4c(c3)OCO4)[nH]c2c1,16.2%
24,Cc1cc(C)c2c(n1)SCC(=O)N2CC(=O)Nc1cc(F)ccc1F,-7.16%
25,COc1ccc2[nH]c(C)c(CCNCc3cccnc3)c2c1.O=C(O)C(=O)O,-3.77%

row,Compound,"hERG current change (%, negative = inhibition) at 10uM"
1,Cc1cccc(NC(=S)N2CCCC2)c1,11.1%
2,O=c1cc(-c2ccc(O)c(O)c2)oc2cc(O)c(C3OC(CO)C(O)C(O)C3O)c(O)c12 (stereo not shown),3.72%
3,C=CCN(c1ccccc1)S(=O)(=O)c1cccc(C(=O)NCC(c2cccs2)N2CCOCC2)c1 (stereo not shown),-18.7%
4,CCn1cc(CN2CCCC(C(=O)c3ccc(-c4ccccc4)c(F)c3)C2)cn1 (stereo not shown),-57.6%
5,Cc1cc(=O)oc2cc(OCC(=O)NC3CCCC3)ccc12,-67.2%
6,COc1ccc(Nc2ncnc3ccccc23)c(OC)c1.Cl,-10.2%
7,CC1Sc2ccc(S(=O)(=O)CCC(=O)Nc3ccccc3Cl)cc2NC1=O (stereo not shown),4.08%
8,CCOc1ccc(Nc2oc(Cc3ccccc3)nc2C#N)cc1,-1.96%
9,Cc1nn(C)cc1CN(C)C(=O)c1ccc(OC2CCN(Cc3ccccn3)CC2)cc1,8.65%
10,CC1(C)CC(=O)C(C=NCCN2CCN(C(=S)Nc3ccccc3)CC2)=C(O)C1,-11.3%
11,CCCCC1C2=C(CC(C)(C)CC2=O)OC2=C1C(=O)CC(C)(C)C2,-9.48%
12,COC(=O)c1cc(S(=O)(=O)N(C)c2ccc(C)c(C)c2)c[nH]1,-20.2%
13,CCOc1ccc(Br)cc1CNCc1cccnc1,-10.2%
14,CCc1nnc(NC(=O)c2cccs2)s1,9.54%
15,Cc1sc2ncnc(Sc3nc4ccccc4s3)c2c1C,5.53%
16,O=C(NCCNc1ccc([N+](=O)[O-])cc1)c1cc(F)c(F)cc1Cl,-45.1%
17,COc1ccc(NC(=O)c2ccccc2NC(=O)c2ccco2)cc1,18.5%
18,COc1ccccc1CCN1CCCC(CN(C)CC(C)(C)CO)C1 (stereo not shown),-0.609%
19,Cc1cnc(C(=O)NC2CC(C)(C)Cc3c2cnn3-c2ccccc2)cn1 (stereo not shown),-39%
20,CCOC(=O)N1CCC(N2Cc3cccc(C(=O)Nc4c(C)cccc4CC)c3C2=O)CC1,-77.1%
21,COc1ccc(Nc2nc(N3CCCCC3)nc(N3CCCCC3)n2)c(OC)c1,15.2%
22,Cc1ccc(S(=O)(=O)N(C)C)cc1NC(=O)C(C)OC(=O)c1ccc2ccccc2n1 (stereo not shown),-26.8%
23,CCOC(=O)C1CCN(C/C=C/c2ccccc2)CC1,-28.2%
24,CCCOc1ccc(OCCSc2ncccn2)cc1,-2.55%
25,CN(C)c1ccc(CN2CCCCCC2)cc1,-6.11%

row,Compound,"hERG current change (%, negative = inhibition) at 10uM"
1,CCN1CCN(c2oc(COc3ccc(Cl)cc3)nc2C#N)CC1,-77%
2,CCN1C(=O)CC(N2CCC(Cc3ccccc3)CC2)C1=O (stereo not shown),-2.52%
3,COc1ccc(C(=O)Nc2c(N)nc(SCC(=O)Nc3ccc(NC(C)=O)cc3)[nH]c2=O)cc1,21.9%
4,Cn1c(=O)c2c(nc(SCC(=O)NCc3ccc4c(c3)OCO4)n2Cc2ccccc2)n(C)c1=O,-46.9%
5,CN(CCO)C(=O)c1ccc(-c2nn(C)c(=O)c3ccccc23)cc1,10.9%
6,O=[N+]([O-])c1ccc(N2CCN(S(=O)(=O)c3ccccc3[N+](=O)[O-])CC2)cc1NCc1cccnc1,-8.91%
7,COc1ccc(Cl)cc1NC(=O)CN(C)CC(=O)Nc1cc(OC)c(OC)c(OC)c1,-8.72%
8,COc1ccc(OC)c(NC(=O)c2cccc(Cn3cc(Br)c([N+](=O)[O-])n3)c2)c1,-13.9%
9,CCN(c1ccccc1)S(=O)(=O)c1ccc(C(=O)Nc2nccs2)cc1,8.62%
10,CSc1cccc(N2CC(C(=O)N(Cc3nnc(-c4ccccc4Cl)o3)C3CC3)CC2=O)c1 (stereo not shown),-55.5%
11,C[C@H](NC(=O)N1CCn2c1nc1ccccc12)C(=O)NCC1CCCO1 (stereo partly shown),20.8%
12,CCCCN(CC)CCCNC(=O)c1cn(C)c2ccc(S(=O)(=O)N(C)C3CCCCC3)cc2c1=O,-73.2%
13,CS(=O)Cc1cc(Oc2ccccc2)nc(-c2ccncc2)n1 (stereo not shown),-16.5%
14,COc1ccc(CCNC(=O)c2c(O)c3ccccc3[nH]c2=O)cc1,15.4%
15,O=C(COC(=O)c1cc(-c2ccccc2)nc2ccccc12)Nc1ccc2c(c1)OCO2,10.7%
16,COc1ccc(OC)c(CN2CCCC(CO)C2)c1 (stereo not shown),0.935%
17,Cc1c(C(=O)Nc2c(C)n(C)n(-c3ccccc3)c2=O)oc2ccc(Cl)cc12,-51.3%
18,COc1ccccc1Nc1nc(-c2sc(NC(=O)CC(C)C)nc2C)cs1,5.43%
19,CC(=O)c1ccc(NC(=O)Cn2cnc(S(=O)(=O)N3CCC(C)CC3)c2)cc1,21.4%
20,CCOc1ccc(C(=O)Nc2ccc3nc(N4CCN(CC)CC4)cc(C)c3c2)cc1,-23%
21,O=C(NCCc1ccc(Cl)cc1)C1CCN(S(=O)(=O)N2CCCC2)CC1,-52.3%
22,COc1ccc(CCNC(=O)C2CCN(Cc3nc(-c4ccccc4C)oc3C)CC2)cc1OC,-79.2%
23,Cc1cc(C)c2c(CN3CCN(Cc4ccccc4)CC3)cc(=O)oc2c1C.Cl,-40.8%
24,CCc1cc(C(=O)OC)c(NC(=O)CN2CCN(C(=O)C3CCCO3)CC2)s1 (stereo not shown),-47.2%
25,Cn1c(O)c(N=NC(=O)Cn2c(C(F)(F)F)nc3ccccc32)c2ccccc21,6.02%

row,Compound,"hERG current change (%, negative = inhibition) at 10uM"
1,O=C(c1cccs1)N1CCN(c2ncccn2)CC1,0.299%
2,COCCSc1ccccc1C(=O)Nc1ccc([N+](=O)[O-])cc1OC,-39.9%
3,O=C(CCC(=O)N1CCN(c2ccc(F)cc2)CC1)c1ccc(Cl)cc1,-55.8%
4,Cc1ccc(/C=C/c2nc3ccccc3s2)s1,3.83%
5,CCOc1ccc(CNC(=O)CCSCc2ccccc2F)cc1OC,5.18%
6,CCSc1cc(C)nc2ncnn12,-0.742%
7,COc1ccc(CNC(=O)C(c2ccco2)N(Cc2cccs2)C(=O)Cc2cccs2)cc1 (stereo not shown),10.6%
8,O=C(CN1CCCCCCC1)Nc1cc(Cl)cc(Cl)c1,1.75%
9,COc1cccc(NC(=O)c2ccc3c(c2)N(CC(=O)N2CCOCC2)C(=O)C(C)(C)O3)c1,-5.35%
10,CC1C(=O)CCN(C(C)C)C1C.Cl (stereo not shown),8.54%
11,CCc1ccc2[nH]c(=O)c(CN(CCN(CC)CC)C(=S)NCc3ccco3)cc2c1,-67.9%
12,CCOC(=O)c1[nH]c2ccc(F)cc2c1NC(=O)CN1CCc2cc(OC)c(OC)cc2C1,-0.0862%
13,CCOC(=O)CN(C(=O)Cn1nnc(-c2ccc(C)cc2)n1)C(CC)C(=O)NC1CCCC1 (stereo not shown),-8.67%
14,CCOc1ccc(CN2CCN(Cc3cccn3-c3cccnc3)CC2CCO)cc1 (stereo not shown),-84.1%
15,Cc1ccc(C2N(c3nccs3)C(=O)C3CCCN32)cc1 (stereo not shown),-4.54%
16,Cc1cc(=O)n2nc(N3CCC(C(=O)NCc4ccc(Cl)cc4)CC3)sc2n1,-70%
17,COc1ccc(NC(=O)c2cccc(F)c2)cc1Cl,1.72%
18,C=CCn1c(SCc2ccc(C#N)cc2)nnc1-c1ccc(C)cc1,-71.3%
19,O=C(CCCC(=O)N1CCN(c2ccc([N+](=O)[O-])cc2)CC1)c1ccccc1,-72%
20,Oc1ccc(-c2csc(NCc3ccco3)n2)cc1,-10.2%
21,CCN(CC)S(=O)(=O)c1ccc(OC)c(NC(=O)c2ccc([N+](=O)[O-])cc2)c1,-34.9%
22,Nc1c(Cl)c(Cl)nc(C(=O)OCC(=O)N2CCCC2=O)c1Cl,-22.5%
